The record followed here is PubChem BioAssay AID1794844 (National Center for Advancing Translational Sciences (NCATS), 2023).

The structures appear in SMILES notation. Fewer than 10 of roughly 2,800 compounds were called active. About 7% were inconclusive and are not listed. Calls come from the whole dose curve; as a rule, active = well fitted inhibition curve with a large enough effect; inconclusive = small, poorly fitted or top-dose-only effect; inactive = no such curve, though single readings can be large or run the other way. These entries were drawn from the full list.
Potency is the fitted concentration of half-maximal effect.

Sequence of Metallo-beta-lactamase type 2 (Klebsiella pneumoniae) (C7C422 whole entry, looked up): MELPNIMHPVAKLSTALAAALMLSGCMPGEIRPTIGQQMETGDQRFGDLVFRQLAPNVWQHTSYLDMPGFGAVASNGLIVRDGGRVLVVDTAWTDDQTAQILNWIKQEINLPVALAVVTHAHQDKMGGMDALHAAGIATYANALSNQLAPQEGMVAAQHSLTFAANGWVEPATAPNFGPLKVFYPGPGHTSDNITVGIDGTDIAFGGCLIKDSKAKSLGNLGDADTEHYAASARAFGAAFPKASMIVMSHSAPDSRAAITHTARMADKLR

This assay addresses Metallo-beta-lactamase type 2 (Klebsiella pneumoniae) (UniProt C7C422). The experiment in a line: qHTS to identify inhibitors of the New Delhi Metallo-beta-lactamase (NDM): Nitrocefin screen against the machine-based learning selections. For activity, negative = inhibition: % of control where 0% means no effect. Particulars: NDM-1 enzyme, nitrocefin hydrolysis, absorbance 485 nm; series mostly up to 38.4 µM; activity, negative = inhibition: at the top concentration. From the text:
Assay Submitter (PI): James Inglese Ph.D., Patricia Dranchak Ph.D., Mahesh Aitha Ph.D. Assay Development and Screening Technology Laboratory (ADST) National Center for Advancing Translational Sciences (NCATS), Rockville, MD National Institute of Health (NIH), Bethesda, Maryland The metallo-beta-lactamases (MBL) are a main antibiotic resistance mechanism evolved by bacteria. There is an urgent clinical need for MBL inhibitors to mitigate this growing threat. To support a machine-based learning study, qHTS has been used to experimentally test inhibitors identified by prediction tools.
PROTOCOL TABLE (as described by Inglese et al., 2007) SEQUENCE No. (e.g., 1, 2, 3, etc.); […] (e.g., enzyme, Incubation, Reagent, etc.); VALUE; DESCRIPTION Primary Screen 1; NDM-1; 4 uL of 3 nM enzyme [2 nM final] in 50 mM HEPES (pH 7.0), 1 uM […], 0.01% Tween20; Use BioRaptr to dispense into two sets of Aurora black, clear bottom high base 1536-well plates 2; Compounds; 23 nL; Use Pin Tool (Wako) to transfer DMSO control and library compounds in DMSO 3; Incubate; >30 min 4a; Reagent; 2 uL of 50 uM nitrocefin [16.7 uM final] to one set of assay plates 4b; Reagent; 2 uL of 150 uM meropenem [50 uM final] to second set of assay plates 5a; Incubate; 15 min 5b; Incubate; 30 min 6a; Detector; Absorbance at 485 nm (bandwidth = 5 nm, 25 flashes/well) on Tecan Infinity 6b; Detector; Absorbance at 300 nm (bandwidth = 5 nm, 25 flashes/well) on Tecan Infinity NOTES (numbers refer to sequence above) 1; Column 1 of each plate received assay buffer without enzyme and columns 2-48 received enzyme for a final assay concentration of 2 nM. 2; Control plate contained DMSO in columns 1, 2, 3, and 4. 3; Compound interaction with enzyme. 4; Nitrocefin and meropenem substrates were prepared in the same assay buffer as step 1 for a final assay concentration of 16.7 uM and 50 uM, respectively, and added to all wells across respective sets of assay plates. 5; Default reader settings were applied for absorbance read at 485 nm (nitrocefin) or 300 nm (meropenem), bandwidth = 5 nm, 25 flashes/well. References: Inglese J, Shamu CE, Guy RK. 2007. Reporting data from high-throughput screening of small-molecule libraries. Nat Chem Biol. doi:10.1038/nchembio0807-438 Yasgar A, Shinn P, Jadhav A, Auld D, Michael S, Zheng W, Austin CP, Inglese J, Simeonov A. 2008. Compound Management for Quantitative High-Throughput Screening. J Lab Autom 13:79 - 89. doi:10.1016/j.jala.2007.12.004
For orientation: qHTS replaces the single test concentration by a dilution series.
For `OC(c1cccc(C(F)(F)F)c1)c1nc(Nc2ccc(F)cc2)n[nH]1` (centres undefined), the “activity, negative = inhibition” value is 3.6% [at 57.5 µM] (inactive).

Take `Cn1ccc2c(C(=O)N[C@H](c3cccs3)C3CC(O)C3)cccc21` (some centres undefined): the “activity, negative = inhibition” value was -3.78% (inactive). In the case of `Cc1ccc(C(=O)N2CCN(c3nnc4cccc(C)n34)CC2)cc1F`, the “activity, negative = inhibition” value is -3.81% (inactive). Same read-out and setting: as for `Nc1ccc(-c2ccc(OCCn3ccnc3)cc2)cn1`, the figure is -4.87% (inactive); as for `O=C(c1ccccc1)N1CCN2C(=O)N(Cc3ccccc3)C(=O)[C@H]2C1`, -2.63% [at 57.5 µM] (inactive). The same measure, in the same setting: as for `CC(O)c1cc2n(n1)CCN(C1CCN(C(=O)c3cnccn3)CC1)C2` (centres undefined), the figure is 29% (inactive). As to `O=C(c1cccnc1)N1CC[C@H](c2nnc(Cc3ccccc3)o2)C1`, the “activity, negative = inhibition” value was -2.68% [at 57.5 µM] (inactive).

Take `CCCN1CC2(CCN(C(=O)c3ccc(C)nc3)CC2)CC1C(=O)O` (centres undefined): the “activity, negative = inhibition” value is -5.46% (inactive). Still for that read-out and setting: under `CC(C)C(=O)N[C@H]1[C@H](O)[C@H](O)C[C@@H]1c1cccnc1` stands 2.09% [at 76.7 µM] (inactive); under `O=C(O)c1cccc(-c2n[nH]c3c2CC(=O)N(c2ccccc2)C3)c1`, -14.2% [at 57.5 µM] (inactive); under `C[C@@H](c1ccccc1)N1C(=O)[C@@H]2CN(C(=O)c3ccc(N(C)C)cc3)CCN2C1=O`, 2.81% [at 57.5 µM] (inactive). On the same count and under the same terms, as for `COCC(=O)N[C@H]1CO[C@H]2[C@@H]1OC[C@@H]2Nc1nccc(-c2cccc(C#N)c2)n1`, the figure is 4.59% [at 57.5 µM] (inactive). Same read-out and setting: as for `O=C1CC(C(=O)O)C2(CCN(c3cc(C4CC4)ncn3)CC2)N1` (centres undefined), the figure is -1.94% (inactive).

As to `COc1ccc(CN2CCOc3ccc(C(=O)NCc4ccc(C)cc4)cc3C2)c(OC)c1`, the “activity, negative = inhibition” value was -0.698% (inactive). In the case of `O=C(O)CN1CCC[C@]2(C(=O)O)CN(Cc3cccc(O)c3)CC[C@@H]12`, the Potency is 3.35 µM (active). `Cc1ccc2nc(C3CCCN(Cc4ccccc4)C3)[nH]c(=O)c2c1` (centres undefined): the “activity, negative = inhibition” value was 0.6% [at 57.5 µM] (inactive).

On to `Cc1nc2c(C(=O)N3CCC(c4cc(CC(=O)O)[nH]n4)CC3)cccc2[nH]1`, for which the Potency was 8.42 µM (active).

In the case of `Cc1cccc(Cl)c1NC(=O)N1CCC2(CC1)C(C(=O)O)CC(=O)N2C` (centres undefined), the “activity, negative = inhibition” value is 6.76% (inactive). Take `COCCCNC(=O)N1CC(c2nc(CCOCC3CCOCC3)no2)C1`: the “activity, negative = inhibition” value was 1.08% (inactive). Same read-out and setting: as for `O=C(Cc1c[nH]c2ncc(-c3cccc(Cl)c3)cc12)NCc1cccnc1`, the figure is 7.39% [at 57.5 µM] (inactive); as for `CCc1ncc(C(=O)N2CCN(c3ccc(Cl)c(Cl)c3)CC2)cn1`, -4.54% (inactive). On the same count and under the same terms, under `O=C(Cc1ccccc1C(F)(F)F)N1CCC2(CC1)[C@H](O)C[C@@H]2O` stands -5.52% (inactive). In the case of `CC(=O)N1CCN(C(=O)C[C@@H]2c3nc(NC(=O)C4CCCCC4)sc3C[C@@H]3[C@](C)(CO)[C@H](O)CC[C@]32C)CC1`, the “activity, negative = inhibition” value was 1.19% (inactive). Still for that read-out and setting: as for `CNC(=O)[C@H]1C[C@H](Oc2cccnc2)CN1S(=O)(=O)c1ccc(OC)cc1`, the figure is 1.27% (inactive); as for `N#Cc1cccc(CN2CCOC[C@H]2c2ncc(-c3ccccc3)[nH]2)c1`, 1.13% [at 57.5 µM] (inactive).

Regarding `CCNC(=O)O[C@@H]1CO[C@H]2[C@@H]1OC[C@@H]2NC(=S)Nc1ccc(N(C)C)cc1`, the “activity, negative = inhibition” value is 0.306% [at 57.5 µM] (inactive). With `CCN1CCN(C2(C(=O)NCCc3ccccc3)Cc3ccccc3C2)CC1`, the “activity, negative = inhibition” value was -0.956% (inactive). `CN(Cc1cc(-c2cccs2)n[nH]1)C(=O)c1cn(CCN)nn1`: the “activity, negative = inhibition” value is 3.42% (inactive). The same measure, in the same setting: under `c1cncc(CNc2cc(-c3cnc4ccccc4n3)c3cc[nH]c3n2)c1` stands 11.1% (inactive). For the compound `Cc1nc(C2CCCCN2C(=O)Cc2ccccc2)n[nH]1` (centres undefined), the “activity, negative = inhibition” value was 8.61% (inactive).

With `O=C(c1ccccc1Cl)N1CCCC(c2nn(-c3ccccc3)c(=O)[nH]2)C1` (centres undefined), the “activity, negative = inhibition” value was -3.71% (inactive). As to `N[C@@H](Cc1cnc[nH]1)C(=O)NCc1cccnc1Oc1ccc(F)cc1F`, the “activity, negative = inhibition” value is -1.51% (inactive).

On to `CCCS(=O)(=O)N1CCC(Cc2nc(-c3cccnc3)n[nH]2)C1` (centres undefined), for which the “activity, negative = inhibition” value was -6.34% (inactive).

Take `CN(C)c1ccc(-c2nnnn2[C@H]2CO[C@H]3[C@@H]2OC[C@@H]3NS(=O)(=O)c2ccc3ccccc3c2)cc1`: the “activity, negative = inhibition” value is -2.44% (inactive). The same measure, in the same setting: under `Cc1[nH]c2ccc(C(=O)N3CC[C@@](C)(O)[C@@H](O)C3)cc2c1C` stands -0.0594% (inactive).

On to `COc1cccc(NC(=O)N[C@H](C)c2onc(-c3ccc(F)cc3)c2C(=O)O)c1`, for which the “activity, negative = inhibition” value was -18.1% [at 57.5 µM] (inactive). Consider `CN1CC2(CCN(C(=O)c3ccccc3-c3nn[nH]n3)CC2)CC1C(=O)O` (centres undefined), for which the Potency was 6.69 µM (active). On to `O=C(Nc1ccc([C@H]2OCC(=O)N(C3CCOCC3)[C@@H]2CO)cc1)c1cnccn1`, for which the “activity, negative = inhibition” value was 317% [at 57.5 µM] (inactive). On the same count and under the same terms, under `O=C1C(c2ccccc2)CC2(CCN(c3cnccn3)CC2)CN1C1CC1` (centres undefined) stands 0.213% (inactive); under `C[C@@]1(O)CCN(c2ncccc2C(=O)c2nccs2)C[C@@H]1O`, -0.625% (inactive). With `CC(C)(C)c1nnc([C@H]2CCN(Cc3ccco3)C2)o1`, the “activity, negative = inhibition” value is 2.73% [at 76.7 µM] (inactive). Still for that read-out and setting: under `Cc1nc(CCC(=O)N2CCC(Cc3ccc(C(=O)O)cc3)C2)n[nH]1` (centres undefined) stands 10.3% (inactive); under `CC(=O)N1CC[C@H](c2nc3cc(C)ccc3o2)C1`, -5.97% [at 76.7 µM] (inactive); under `Cc1cnc(C(=O)N2CCC(N3C(=O)C4(CCCC4)C3c3ccccc3)CC2)cn1` (centres undefined), 0.565% (inactive). Same read-out and setting: as for `COCCN1CCCC2(CCN(C(=O)c3ccccc3)C2)C1` (centres undefined), the figure is -3.5% (inactive); as for `COc1nc(C)c(C(=O)N2CCC(c3[nH]ncc3-c3ccccc3)CC2)s1`, 0.575% (inactive). The same measure, in the same setting: under `O=C(Nc1cccc(C(F)(F)F)c1)N[C@H]1CO[C@H]2[C@@H]1OC[C@@H]2Nc1nccc(-c2ccc(-c3ccccc3)cc2)n1` stands 3.13% (inactive); under `Cc1noc2c(-c3cccnc3)cc(-c3cccs3)nc12`, -1.29% [at 57.5 µM] (inactive); under `Cc1nc(C(=O)N2CCC(c3nnc(CN4CCCC4)n3C)CC2)cs1`, -8.34% (inactive).
